Consider three compounds from the supplement of paper PMC12808144.

SMILES strings stand for the structures. Unmarked numbers belong to inactive results.

For the first test, the system named is Mel-DCC-11-R. The test can be described thus: cell viability relative to DMSO control (fraction of DMSO control); higher = less cytotoxic, active = 0.8 or less. The note with it: 1 µM; 120 h; vemurafenib co-treatment 0 µM. How it is done: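 Same 315-drug TargetMol library at 1 µM in duplicate, 120 h, ATPlite luminescence normalised to DMSO controls, on the vemurafenib-resistant subline Mel-DCC-11-R cultured alone or with 8 µM vemurafenib co-treatment (Mel-DCC-11-R + V).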
For the compound `CCC1(c2ccc(N)cc2)CCC(=O)NC1=O` (stereo unspecified) [Aminoglutethimide], the cell viability was 1.08.
For the compound `CNC(=O)Oc1ccccc1OC(C)C` [Propoxur], the cell viability was 0.827.
As to `COc1cc([C@@H]2c3cc4c(cc3[C@H](O)[C@H]3COC(=O)[C@H]23)OCO4)cc(OC)c1OC` [Podophyllotoxin], the cell viability is 0.575 (active).

The same test, now with this note: 1 µM; 120 h; vemurafenib co-treatment 8 µM.
On to `CCC1(c2ccc(N)cc2)CCC(=O)NC1=O` (stereo unspecified) [Aminoglutethimide], for which the cell viability was 1.04.
Still for that read-out and setting: under `CNC(=O)Oc1ccccc1OC(C)C` [Propoxur] stands 0.985; under `COc1cc([C@@H]2c3cc4c(cc3[C@H](O)[C@H]3COC(=O)[C@H]23)OCO4)cc(OC)c1OC` [Podophyllotoxin], 0.407 (active).
